Assay results as given in ChEMBL document CHEMBL1961873, “Compounds: GSK PKIS; Assays: Nanosyn kinase panel” (2012).

Key:
[1] = molecular target: Dual specificity protein kinase CLK3 (Homo sapiens) (UniProt P49761); settings: at 1 µM;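 note: each value is the mean inhibition of CLK3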
[2] = molecular target: Dual specificity tyrosine-phosphorylation-regulated kinase 1A (Homo sapiens) (UniProt Q13627); settings: at 0.1 µM
[3] = molecular target: Dual specificity tyrosine-phosphorylation-regulated kinase 1A (Homo sapiens) (UniProt Q13627); settings: at 1 µM
[4] = molecular target: Dual specificity tyrosine-phosphorylation-regulated kinase 1B (Homo sapiens) (UniProt Q9Y463); settings: at 0.1 µM
[5] = molecular target: Dual specificity tyrosine-phosphorylation-regulated kinase 1B (Homo sapiens) (UniProt Q9Y463); settings: at 1 µM
[6] = molecular target: T1, Dual specificity tyrosine-phosphorylation-regulated kinase 2 (Homo sapiens) (UniProt Q92630); settings: at 0.1 µM
T1 sequence (whole entry): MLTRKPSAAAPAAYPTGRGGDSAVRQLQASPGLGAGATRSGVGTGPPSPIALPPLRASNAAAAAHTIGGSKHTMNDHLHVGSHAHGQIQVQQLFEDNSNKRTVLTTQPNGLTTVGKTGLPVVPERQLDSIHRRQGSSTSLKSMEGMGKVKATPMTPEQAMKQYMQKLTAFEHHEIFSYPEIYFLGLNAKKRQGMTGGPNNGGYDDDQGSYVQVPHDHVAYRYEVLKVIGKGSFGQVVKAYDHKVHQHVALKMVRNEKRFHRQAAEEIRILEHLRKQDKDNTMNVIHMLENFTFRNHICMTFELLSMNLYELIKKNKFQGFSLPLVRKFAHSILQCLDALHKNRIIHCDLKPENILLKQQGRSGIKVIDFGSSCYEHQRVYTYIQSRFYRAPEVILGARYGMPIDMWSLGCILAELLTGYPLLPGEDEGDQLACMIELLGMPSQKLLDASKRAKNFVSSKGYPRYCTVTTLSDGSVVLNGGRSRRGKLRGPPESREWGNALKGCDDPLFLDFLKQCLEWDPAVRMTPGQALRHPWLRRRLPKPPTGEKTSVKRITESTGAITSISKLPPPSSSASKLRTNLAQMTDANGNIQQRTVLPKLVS

[7] = molecular target: T1, Dual specificity tyrosine-phosphorylation-regulated kinase 2 (Homo sapiens); settings: at 1 µM
[8] = molecular target: Glycogen synthase kinase-3 alpha (Homo sapiens) (UniProt P49840); settings: at 0.1 µM
[9] = molecular target: Glycogen synthase kinase-3 alpha (Homo sapiens) (UniProt P49840); settings: at 1 µM
[10] = molecular target: Glycogen synthase kinase-3 beta (Homo sapiens) (UniProt P49841); settings: at 0.1 µM
[11] = molecular target: Glycogen synthase kinase-3 beta (Homo sapiens) (UniProt P49841); settings: at 1 µM
[12] = molecular target: Homeodomain-interacting protein kinase 1 (Homo sapiens) (UniProt Q86Z02); settings: at 0.1 µM
[13] = molecular target: Homeodomain-interacting protein kinase 1 (Homo sapiens) (UniProt Q86Z02); settings: at 1 µM
[14] = molecular target: T2, Homeodomain-interacting protein kinase 4 (Homo sapiens) (UniProt Q8NE63); settings: at 0.1 µM
T2 sequence (whole entry): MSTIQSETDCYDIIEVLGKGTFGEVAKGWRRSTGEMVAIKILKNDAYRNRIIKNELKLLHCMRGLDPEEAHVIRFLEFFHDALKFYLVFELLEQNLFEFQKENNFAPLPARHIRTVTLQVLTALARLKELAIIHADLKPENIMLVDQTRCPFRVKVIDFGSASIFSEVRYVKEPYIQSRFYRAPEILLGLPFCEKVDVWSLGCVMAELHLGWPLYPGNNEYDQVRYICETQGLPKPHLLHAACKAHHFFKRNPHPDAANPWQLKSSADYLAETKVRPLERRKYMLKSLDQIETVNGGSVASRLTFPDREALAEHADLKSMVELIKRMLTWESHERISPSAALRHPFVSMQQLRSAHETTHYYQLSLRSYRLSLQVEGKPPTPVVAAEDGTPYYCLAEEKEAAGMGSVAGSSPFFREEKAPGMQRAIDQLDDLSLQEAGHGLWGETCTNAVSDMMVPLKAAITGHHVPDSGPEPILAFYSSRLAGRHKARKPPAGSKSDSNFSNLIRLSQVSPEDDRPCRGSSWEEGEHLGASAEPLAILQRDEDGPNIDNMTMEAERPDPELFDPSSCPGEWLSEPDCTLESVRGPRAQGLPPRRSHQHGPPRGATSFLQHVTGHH

[15] = molecular target: T2, Homeodomain-interacting protein kinase 4 (Homo sapiens); settings: at 1 µM
[16] = molecular target: Mitogen-activated protein kinase 9 (Homo sapiens) (UniProt P45984); settings: at 0.1 µM
[17] = molecular target: Mitogen-activated protein kinase 9 (Homo sapiens) (UniProt P45984); settings: at 1 µM
[18] = molecular target: Mitogen-activated protein kinase 1 (Homo sapiens) (UniProt P28482); settings: at 0.1 µM
[19] = molecular target: Mitogen-activated protein kinase 1 (Homo sapiens) (UniProt P28482); settings: at 1 µM
[20] = molecular target: Mitogen-activated protein kinase 3 (Homo sapiens) (UniProt P27361); settings: at 0.1 µM;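 note: each value is a mean inhibition figure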
Sequence of Mitogen-activated protein kinase 3 (Homo sapiens) (P27361 whole entry): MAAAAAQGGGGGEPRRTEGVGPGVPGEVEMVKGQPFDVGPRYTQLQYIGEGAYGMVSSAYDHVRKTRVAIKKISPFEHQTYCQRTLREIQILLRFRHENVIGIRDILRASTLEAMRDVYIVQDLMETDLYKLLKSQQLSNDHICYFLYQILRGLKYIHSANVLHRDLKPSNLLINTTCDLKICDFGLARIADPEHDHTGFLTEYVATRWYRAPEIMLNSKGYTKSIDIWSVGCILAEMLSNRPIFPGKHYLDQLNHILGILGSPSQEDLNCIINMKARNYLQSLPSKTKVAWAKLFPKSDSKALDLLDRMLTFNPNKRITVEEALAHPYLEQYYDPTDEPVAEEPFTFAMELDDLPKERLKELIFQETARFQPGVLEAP

Sequence of Glycogen synthase kinase-3 beta (Homo sapiens) (P49841 whole entry, looked up): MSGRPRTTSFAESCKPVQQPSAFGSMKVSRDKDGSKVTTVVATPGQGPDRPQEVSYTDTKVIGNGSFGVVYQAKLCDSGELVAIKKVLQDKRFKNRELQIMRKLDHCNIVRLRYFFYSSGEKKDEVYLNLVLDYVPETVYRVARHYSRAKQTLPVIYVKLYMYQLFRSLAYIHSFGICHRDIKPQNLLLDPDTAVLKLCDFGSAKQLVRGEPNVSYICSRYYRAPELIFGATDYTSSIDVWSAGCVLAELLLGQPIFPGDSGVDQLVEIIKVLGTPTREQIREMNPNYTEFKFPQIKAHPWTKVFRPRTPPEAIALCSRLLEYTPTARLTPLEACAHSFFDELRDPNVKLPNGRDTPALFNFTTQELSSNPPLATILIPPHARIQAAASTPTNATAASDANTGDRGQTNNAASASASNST
Sequence of Homeodomain-interacting protein kinase 1 (Homo sapiens) (Q86Z02 whole entry, looked up): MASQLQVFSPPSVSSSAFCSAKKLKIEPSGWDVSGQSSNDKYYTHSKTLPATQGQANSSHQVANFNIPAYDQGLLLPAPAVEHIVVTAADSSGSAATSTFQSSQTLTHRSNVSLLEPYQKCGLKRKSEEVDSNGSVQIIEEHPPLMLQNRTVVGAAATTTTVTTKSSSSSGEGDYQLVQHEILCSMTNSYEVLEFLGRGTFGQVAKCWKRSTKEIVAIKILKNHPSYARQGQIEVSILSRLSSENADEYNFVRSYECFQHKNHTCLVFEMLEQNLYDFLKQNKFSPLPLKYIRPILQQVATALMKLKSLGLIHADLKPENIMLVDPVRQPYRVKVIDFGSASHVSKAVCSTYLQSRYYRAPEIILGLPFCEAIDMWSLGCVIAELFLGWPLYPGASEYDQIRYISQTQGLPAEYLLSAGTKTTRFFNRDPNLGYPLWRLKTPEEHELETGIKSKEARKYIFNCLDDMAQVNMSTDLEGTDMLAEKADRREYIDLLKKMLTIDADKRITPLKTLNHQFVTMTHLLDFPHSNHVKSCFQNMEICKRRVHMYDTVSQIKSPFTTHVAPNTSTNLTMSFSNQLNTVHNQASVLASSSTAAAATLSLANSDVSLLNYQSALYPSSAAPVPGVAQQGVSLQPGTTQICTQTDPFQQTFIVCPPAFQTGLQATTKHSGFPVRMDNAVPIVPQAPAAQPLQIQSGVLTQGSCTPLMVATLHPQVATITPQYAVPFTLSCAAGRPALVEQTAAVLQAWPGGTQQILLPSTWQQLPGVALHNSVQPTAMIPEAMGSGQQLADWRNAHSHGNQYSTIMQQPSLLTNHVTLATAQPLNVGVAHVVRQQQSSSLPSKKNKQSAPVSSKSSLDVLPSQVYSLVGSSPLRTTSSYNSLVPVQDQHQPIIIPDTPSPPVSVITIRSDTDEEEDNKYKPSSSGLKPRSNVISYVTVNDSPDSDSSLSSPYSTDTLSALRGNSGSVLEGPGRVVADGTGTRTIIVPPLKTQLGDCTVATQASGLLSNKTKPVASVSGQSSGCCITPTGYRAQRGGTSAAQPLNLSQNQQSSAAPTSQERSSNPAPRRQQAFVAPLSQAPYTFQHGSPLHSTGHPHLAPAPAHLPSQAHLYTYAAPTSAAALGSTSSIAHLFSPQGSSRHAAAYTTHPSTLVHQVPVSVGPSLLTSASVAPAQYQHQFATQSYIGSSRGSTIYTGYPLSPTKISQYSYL
Sequence of Dual specificity protein kinase CLK3 (Homo sapiens) (P49761 whole entry, looked up): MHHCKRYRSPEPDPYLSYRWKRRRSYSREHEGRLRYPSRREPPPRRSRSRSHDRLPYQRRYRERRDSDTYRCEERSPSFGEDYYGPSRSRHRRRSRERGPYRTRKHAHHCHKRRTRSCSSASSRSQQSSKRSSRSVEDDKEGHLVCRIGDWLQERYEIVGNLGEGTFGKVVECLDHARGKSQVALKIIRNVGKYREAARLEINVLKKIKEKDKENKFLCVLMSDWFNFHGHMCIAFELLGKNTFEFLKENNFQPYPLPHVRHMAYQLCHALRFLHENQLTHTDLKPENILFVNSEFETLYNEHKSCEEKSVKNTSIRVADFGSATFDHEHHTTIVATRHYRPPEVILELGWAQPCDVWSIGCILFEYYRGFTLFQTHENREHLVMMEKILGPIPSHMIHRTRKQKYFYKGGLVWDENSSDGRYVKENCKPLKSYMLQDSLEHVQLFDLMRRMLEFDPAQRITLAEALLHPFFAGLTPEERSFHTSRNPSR
Sequence of Glycogen synthase kinase-3 alpha (Homo sapiens) (P49840 2-483 limits assumed): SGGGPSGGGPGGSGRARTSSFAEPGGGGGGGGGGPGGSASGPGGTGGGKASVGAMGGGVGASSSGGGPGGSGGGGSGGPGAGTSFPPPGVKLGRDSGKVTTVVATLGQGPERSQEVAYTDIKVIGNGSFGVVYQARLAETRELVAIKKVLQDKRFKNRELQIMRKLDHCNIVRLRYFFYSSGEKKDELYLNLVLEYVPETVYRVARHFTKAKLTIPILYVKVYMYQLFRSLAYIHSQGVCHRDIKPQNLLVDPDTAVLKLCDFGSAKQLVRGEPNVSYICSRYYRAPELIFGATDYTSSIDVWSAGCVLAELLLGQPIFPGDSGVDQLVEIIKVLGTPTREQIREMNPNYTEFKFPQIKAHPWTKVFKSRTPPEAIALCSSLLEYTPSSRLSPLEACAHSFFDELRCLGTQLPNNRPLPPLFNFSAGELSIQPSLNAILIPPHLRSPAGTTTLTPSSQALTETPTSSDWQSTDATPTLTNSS
Sequence of Mitogen-activated protein kinase 1 (Homo sapiens) (P28482 whole entry): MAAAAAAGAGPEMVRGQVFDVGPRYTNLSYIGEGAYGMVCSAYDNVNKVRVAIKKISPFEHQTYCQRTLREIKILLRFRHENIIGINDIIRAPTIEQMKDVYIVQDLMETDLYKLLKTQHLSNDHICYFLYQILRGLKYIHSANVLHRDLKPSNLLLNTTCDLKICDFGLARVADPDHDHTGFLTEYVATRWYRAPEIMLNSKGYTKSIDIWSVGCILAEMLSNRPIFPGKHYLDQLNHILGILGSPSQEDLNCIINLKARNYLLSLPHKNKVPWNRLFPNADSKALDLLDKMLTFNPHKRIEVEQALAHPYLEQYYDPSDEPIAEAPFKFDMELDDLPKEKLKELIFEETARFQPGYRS
Sequence of Dual specificity tyrosine-phosphorylation-regulated kinase 1B (Homo sapiens) (Q9Y463 whole entry, looked up): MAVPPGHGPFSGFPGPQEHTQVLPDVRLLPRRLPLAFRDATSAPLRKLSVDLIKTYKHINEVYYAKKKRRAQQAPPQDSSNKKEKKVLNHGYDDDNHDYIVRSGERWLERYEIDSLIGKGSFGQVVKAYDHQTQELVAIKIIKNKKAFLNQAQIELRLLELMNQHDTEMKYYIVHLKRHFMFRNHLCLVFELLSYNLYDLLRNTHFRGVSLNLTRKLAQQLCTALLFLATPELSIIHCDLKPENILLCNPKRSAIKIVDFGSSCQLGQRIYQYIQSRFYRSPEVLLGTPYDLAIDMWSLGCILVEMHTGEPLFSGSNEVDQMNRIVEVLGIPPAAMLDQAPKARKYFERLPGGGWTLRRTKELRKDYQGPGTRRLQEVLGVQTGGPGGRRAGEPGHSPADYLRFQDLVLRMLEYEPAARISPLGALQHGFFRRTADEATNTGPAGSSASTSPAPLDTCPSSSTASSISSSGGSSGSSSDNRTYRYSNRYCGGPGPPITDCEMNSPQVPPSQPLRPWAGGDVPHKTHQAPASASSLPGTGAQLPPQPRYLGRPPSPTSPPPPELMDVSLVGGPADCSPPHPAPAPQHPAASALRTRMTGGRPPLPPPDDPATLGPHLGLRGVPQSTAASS
Sequence of Mitogen-activated protein kinase 9 (Homo sapiens) (P45984 whole entry, looked up): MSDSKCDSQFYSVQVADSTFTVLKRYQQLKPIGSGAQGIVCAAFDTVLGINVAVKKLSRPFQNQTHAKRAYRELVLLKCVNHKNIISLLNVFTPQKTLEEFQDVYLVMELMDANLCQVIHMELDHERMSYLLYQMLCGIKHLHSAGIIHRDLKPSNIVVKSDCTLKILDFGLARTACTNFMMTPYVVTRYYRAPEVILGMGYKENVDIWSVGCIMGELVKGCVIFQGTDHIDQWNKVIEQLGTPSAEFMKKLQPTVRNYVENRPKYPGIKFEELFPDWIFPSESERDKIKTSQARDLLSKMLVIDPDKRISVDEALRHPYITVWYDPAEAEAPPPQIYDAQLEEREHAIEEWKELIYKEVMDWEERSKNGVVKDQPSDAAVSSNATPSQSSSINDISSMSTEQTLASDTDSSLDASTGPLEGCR

SMILES	inhibition [1] [%]	inhibition [2] [%]	inhibition [3] [%]	inhibition [4] [%]	inhibition [5] [%]	inhibition [6] [%]	inhibition [7] [%]	inhibition [8] [%]	inhibition [9] [%]	inhibition [10] [%]	inhibition [11] [%]	inhibition [12] [%]	inhibition [13] [%]	inhibition [14] [%]	inhibition [15] [%]	inhibition [16] [%]	inhibition [17] [%]	inhibition [18] [%]	inhibition [19] [%]	inhibition [20] [%]
Fc1ccc(-c2ncn(CCCN3CCOCC3)c2-c2ccncc2)cc1	0.51	-0.26	0.01	-0.42	-0.19	-0.03	0.55	-0.11	4.21	-0.54	1.01	-3.44	-1.47	-2.02	-2.54	2.43	6.68	0.12	1.09	4.06
CCS(=O)(=O)c1ccc(OC)c(Nc2ncc(-c3ccccc3Cl)o2)c1	8.78	0.71	5.06	1.56	5.7	1.98	11.8	0.38	1.64	1.56	1.12	1.24	9.06	8.83	47.5	1.42	1.23	0.66	0.84	1.66
COc1cc2ncn(-c3cc(OCc4ccccc4C(F)(F)F)c(C(C)=O)s3)c2cc1OC	1.08	1.88	2.83	-0.72	0.32	1.35	1.43	1.6	3.73	1.43	2.85	-0.68	4.77	3.23	7.24	0.67	0.69	5.64	5.81	3.61
Cc1nnc(-c2ccc(C)c(-c3ccc(C(=O)NCc4ccc(Cl)cc4)cc3)c2)o1	-1.79	0.32	0.5	-2.54	-4.08	2.1	3.03	0.36	9.75	-0.31	4.25	-2.88	-3.98	-0.69	0.29	4.09	4.44	8.3	4.45	2.96
CCC(=O)Nc1ccc(C)c(-c2ccc(C(=O)NCC3CC3)cc2)c1	-0.21	1.98	3.18	-0.71	0.18	3.11	2.91	1.84	3.42	0.54	2.31	-3.16	-2.43	0.11	0.55	2.92	4.2	4.32	4.25	2.94
NC(=O)c1cc(-c2ccncc2)cc(-c2ccccc2)c1N	2.34	6.65	29.2	3.05	17.9	3.61	4.25	3.97	12.7	2.53	9.17	-1.44	-0.02	1.54	4.34	5.97	6.49	4	6.15	3.98
COc1cc2ncn(-c3cc(OCc4cccs4)c(C(N)=O)s3)c2cc1OC	0.59	-2.96	-0.93	-3.74	-1.79	0.17	4.35	0.28	6.22	0.55	7.28	1.93	18.1	20.2	63.3	0.6	4.51	5.16	2.33	3.68
NS(=O)(=O)c1ccc(N/N=C2\C(=O)Nc3ccc(-c4cnco4)cc32)cc1	1.68	29.3	81.2	4.08	38.5	9.21	52	31.6	67.4	26.4	65.2	-2.16	25.2	3.05	15.6	0.65	2.38	3.21	7.04	2.36
COc1cc(Nc2ncc3c(C)nc(-c4cccc(C(F)(F)F)c4)n3n2)cc(OC)c1OC	2.91	4.11	29.8	0.38	11.2	2.73	3.63	2.88	13.8	4.09	28.1	4.84	26.8	1.83	9.08	0.45	4.58	5.55	13	4.86
O=C1Nc2ccccc2/C1=C/Nc1ccc(-n2cncn2)cc1	1.52	6.54	14.3	3.43	11.6	3.46	6.8	17.3	28.2	15.3	25.4	2.9	5.5	0.86	3.17	5.47	12.1	6.04	6.4	93.3
Cc1ccc(NC(=O)c2ccoc2)cc1-c1ccc(C(=O)NCC2CC2)cc1	0.49	2.62	3.4	-0.58	2.65	1.99	0.34	11	0.83	6.09	-0.68	-3.48	0.37	0.84	0.22	3.16	2.57	3.2	3.37	2.67
CCS(=O)(=O)c1ccc(OC)c(Nc2ncc(-c3cccc(-c4ccccc4F)c3)o2)c1	13.9	3.84	26	3.9	18.5	1.46	10.3	2.37	9.24	1.65	7.6	1.49	6.56	3.89	17.3	0.09	6.86	-1.77	-3.35	-2.17
O=C(Nc1n[nH]c2cc(-c3cc(F)ccc3F)ccc12)C1CC1	1.26	2.37	4.39	-0.4	-0.93	2.2	3.59	7.07	30.4			-1.3	1.85	-0.9	3.56	4.38	6.23	2.24	4.09	4.01
Fc1ccc(-c2ncn(C3CCNCC3)c2-c2ccnc(Oc3ccc(F)c(F)c3)n2)cc1	-3.79	-2.02	-0.16	-4.48	-2.53	1.98	2.31	0.07	2.94	-0.48	2.53	-6.31	-2.14	0.46	1.77			4.93	6.35	3.84
COc1cccc(/C=N/Nc2ncnc3c2cnn3-c2cccc(OC)c2)c1	1.67	3.1	7.79	-0.79	2.23	2.19	6.04	14.8	58.1	10.3	51.1	-1.82	2.63	0.49	4.13	3.29	5.5	5.68		3.77
O=C(Nc1n[nH]c2cc(-c3ccccc3)ccc12)C1CC1	2.33	5.04	6.14	1.94	3.5	2.82	4.68	6.53	32.7			0.47	0.72	1.87	3.44	6.25	7.19	2.48	6.01	4.31
CS(=O)(=O)CCNCc1cc(-c2cc3c(Nc4ccc(OCc5cccc(F)c5)c(Cl)c4)ncnc3s2)cs1	0.02	2.31	3.13	-1.81	-0.61	3.75	8.37	2.31	2.97	1.53	1.78	-2.22	-1.08	-0.67	1.29	3.11	7.13	5.61	7.79	4.58
COc1cc2ncn(-c3cc(OCCc4ccccc4)c(C(N)=O)s3)c2cc1OC	3.27	3.14	3.09	1.95	1.81	-0.08	4.14	0.82	3.18	0.44	0.1	-0.4	3.92	2.74	19.1	4.17	3.52	1.47	3.64	0.38
NC(=O)c1cc(-c2ccc(F)cc2)cc(-c2ccncc2)c1N	0.95	1.07	3.02	-0.78	-1.19	3.58	5.04	1.24	1.03	0.05	1.12	1.44	0.21	-0.23	2.98	3.69	2.06	4.92	5.18	3.25
NC(=O)Cc1ccccc1Oc1nccc(-c2c(-c3ccc(F)cc3)ncn2C2CCNCC2)n1	1.79	4.01	5.44	2.79	3.43	2.28	3.74	1.87	3.05	-0.25	1.98	0.04	-0.28	1.66	3.18			0.51	4.48	1.47
Nc1nccc(-c2c(-c3ccc(F)cc3)ncn2C2CCC(O)CC2)n1 (centres undefined)	3.28	2.86	5.97	3.71	5.6	-1.97	-2.78	0.95	5.67	1.63	14.1	2.2	4	1.22	3.26	9.42	53.3		-2.72	-0.59
COc1cc(Nc2ncc(-c3ccccc3)o2)cc(OC)c1OC	0.88	1.8	6.39	1.65	3.72	-2.15	-1.69	5.71	34.4	5.44	35.8		11.2	0.61	3.87	-3.91	-3.35	-2.3	-1.83	0.83
